Screening data as filed in PubChem BioAssay.
GALR2 blocker: GALR2 (human) receptor antagonism | GALR2-expressing cells, antagonist mode | inhibition, % at 4 µM | hit rate 0.39% among 140,000 | AID 828; in the data active means inhibition above about 27%;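 further: cells stimulated with galanin 1-16 at roughly its EC80; 0% = agonist challenge control and 100% = basal control without agonist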
S1P2 agonist: S1P2 (human) receptor agonism; S1P2-expressing cell line, agonist reporter read-out; hit rate 0.46% among 97,000; activation, % at 4.5 µM; AID 729; O95136; in the data active means activation above about 16%;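 further: 0% = vehicle low control and 100% = maximal reference agonist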
Target sequence (O95136 whole entry, looked up): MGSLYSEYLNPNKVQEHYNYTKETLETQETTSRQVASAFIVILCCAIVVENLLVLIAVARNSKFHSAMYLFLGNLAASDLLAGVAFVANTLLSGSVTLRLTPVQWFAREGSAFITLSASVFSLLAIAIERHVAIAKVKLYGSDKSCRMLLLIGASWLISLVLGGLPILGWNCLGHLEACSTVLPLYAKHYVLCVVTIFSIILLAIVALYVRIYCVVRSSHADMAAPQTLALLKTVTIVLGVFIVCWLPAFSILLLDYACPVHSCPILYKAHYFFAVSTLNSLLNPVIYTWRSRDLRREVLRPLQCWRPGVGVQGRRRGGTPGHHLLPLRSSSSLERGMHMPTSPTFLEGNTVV
GALR2 ag: agonists of human galanin receptor 2 (GALR2). O43603. GALR2-expressing cells, agonist activation read-out. activation, % (no concentration beside the values). hit rate 0.48% among 140,000; in the data active means activation above about 5%, passing the limit was not always enough;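 further: 0% = vehicle buffer wells and 100% = reference agonist at full effect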
Phagocytosis inh: inhibitors of macrophage phagocytosis; J774A.1 macrophage IgG-bead phagocytosis, imaging; inhibition, % at 5 µM; hit rate 0.07% among 110,000;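 active means inhibition above the mean of the plate negative controls plus 5 SD, cut at about 13% in these data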;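 further: phagocytic index as fraction of beads internalized from green versus red external bead signal; plate controls were DMSO negative control for no effect and cytochalasin-D positive control for full effect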
S1P2 blocker: antagonists of human S1P2 receptor; O95136; cell-based S1P2 antagonist assay, inhibition at 5 uM; inhibition, % at 5 µM; hit rate 0.21% among 97,000; AID 736; in the data active means inhibition above about 45%;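 further: CRE beta-lactamase reporter cells expressing human S1P2 stimulated with S1P; 0% = agonist at EC80 alone and 100% = agonist plus reference antagonist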
GALR2 ag confirm: confirmation of human galanin receptor 2 (GALR2) agonists; GALR2-expressing cells, agonist activation; activation, % at 5.6 µM; hit rate 10% among 460; shares compounds with GALR2 ag; in the data active means activation above about 8.4%;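 further: 0% = buffer-only vehicle wells and 100% = full reference agonist response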
BLA activ ctr: beta-lactamase activation, GALR2 counterscreen | shares compounds with GALR2 ag | CHO NFAT-bla reporter, beta-lactamase FRET activation | activation, % at 5.6 µM | hit rate 10% among 460;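 active means activation above the screen-wide mean activation plus 3 SD, cut at about 8% in these data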;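 further: 0% = DMSO with PBS wells and 100% = thapsigargin positive control wells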
An asterisk follows results filed as active; nt = no result shown. This is a sample that favours compounds with a hit; in the whole collection about 1.3% have one here.

SMILES	GALR2 blocker	S1P2 agonist	GALR2 ag	Phagocytosis inh	S1P2 blocker	GALR2 ag confirm	BLA activ ctr
CCOCC(=O)Nc1nnc(COC)s1	-1.8	-4.5	0.0	1.8	1.1	nt	nt
NS(=O)(=O)c1ccc(N2N=C(c3ccccc3)CC2c2ccc(F)cc2)cc1 (stereo not given)	-10.4	4.7	20.4*	-0.1	-6.3	5.0	11.2*
CCOC(=O)c1ccc(-c2ccc(/C=C(\C#N)C(=O)NCc3cccs3)o2)cc1	0.0	nt	9.3*	-6.5	nt	9.4*	8.7*
Cc1nc2c(-c3ccc(F)cc3)c(C)nn2c(C)c1CCC(=O)NCCN1CCOCC1	1.2	-4.6	-0.6	-0.4	-10.5	nt	nt
COc1ccc(NC(=O)COc2ccccc2)c(OC)c1	2.1	-2.7	16.1*	1.2	4.6	-0.6	-2.7
CCCCc1ccc(NC(=S)Nc2ccc(Cl)c(S(=O)(=O)N(C)C)c2)cc1	4.9	nt	-0.8	-1.8	nt	nt	nt
O=C(Nc1ccncc1)c1ccc2c(c1)C(=O)N(C1CCCCC1)C2=O	-3.5	-3.6	35.7*	0.2	-4.6	-0.8	-2.6
COCCOC(=O)c1c(C)n(C)c2ccc(OC(=O)c3ccco3)cc12	-8.9	-6.7	85.8*	0.3	-10.0	-0.3	0.6
O=C(Nc1ccc2c(c1)OCO2)c1ccc(N2CCCC2)c([N+](=O)[O-])c1	4.3	nt	-1.2	-11.3	nt	nt	nt
CCC(=O)c1ccc2ncccc2c1	6.4	nt	-1.7	-4.9	nt	nt	nt
COC(=O)c1ccc(NC(=S)NC2CC3CCC2C3)cc1 (stereo not given)	-5.3	nt	-1.2	-0.4	nt	nt	nt
Fc1c(F)c(C(F)(F)F)c(F)c(F)c1N/N=C\c1cccs1	1.1	-0.4	31.4*	-0.7	5.2	6.7	5.8
COc1ccc2cc(-c3cc(C(=O)OCC(=O)NC4CCS(=O)(=O)C4)c4ccccc4n3)ccc2c1 (stereo not given)	13.6	nt	11.0*	4.5	nt	14.0*	25.1*
CSc1nc(C)c(Cl)c(C)c1C#N	7.9	nt	-0.1	-3.2	nt	nt	nt
COc1cc2c(cc1NC(=O)COC(=O)C(CCSC)NC(=O)c1ccccc1Cl)oc1ccccc12 (stereo not given)	22.7	nt	-1.7	-3.6	nt	nt	nt
O=C(Nc1cccc2ncccc12)C12CC3CC(CC(C3)C1)C2	-14.1	-4.3	-0.3	-2.4	-9.5	nt	nt
O=C(CSc1ncc(-c2ccccc2)n1CC1CCCO1)N1CCCCC1 (stereo not given)	-2.4	nt	-0.1	1.5	nt	nt	nt
Cc1ccc(NC(=O)/C(=C/c2ccco2)c2ccccc2)c(C)c1	-4.9	-5.3	90.9*	-0.5	-0.6	-0.8	-1.8
CCn1cc(C2=NOC(C(=O)Nc3cc(C)nn3-c3ccccc3)C2)c(C)n1 (stereo not given)	13.7	nt	11.1*	-0.9	nt	-0.2	-1.6
COc1ccc(C(=O)C(CN2CCOCC2)c2ccccc2)cc1 (stereo not given)	19.9	-1.5	-1.4	-0.6	-0.4	nt	nt
O=C(NC(=S)Nc1ccc(NC(=O)c2cccs2)cc1)c1cc2ccccc2o1	4.5	nt	10.5*	7.8	nt	3.3	1.7
COc1ccc(C2NC(=S)N3C(c4ccc(OC)cc4)NC(=S)N23)cc1 (stereo not given)	1.7	-5.4	-2.1	1.8	-7.7	nt	nt
Cc1ccc2nc3c(cc(C(=O)NCC4CCCO4)c(=N)n3CCCOC(C)C)c(=O)n2c1 (stereo not given)	-11.7	5.0	9.9	-0.7	-5.0	0.7	3.2
O=C(CC1C(=O)N(c2ccccc2)C(=O)N1C1CCCCC1)Nc1ccccc1 (stereo not given)	6.1	-11.4	-2.1	-2.5	0.8	nt	nt
C#CCNc1cc(C)nc2ncnn12	0.8	-1.9	12.6*	0.1	12.5	-0.6	-1.5
SMILES	GALR2 blocker	S1P2 agonist	GALR2 ag	Phagocytosis inh	S1P2 blocker	GALR2 ag confirm	BLA activ ctr
CC1(C(=O)OCC(=O)c2c[nH]c3ccccc23)CC1(Cl)Cl (stereo not given)	20.5	-4.5	-1.5	-0.5	-9.3	nt	nt
COc1cc2nc(/C=C/c3cc(OC)c(OC)c(OC)c3)sc2cc1SC	-4.2	nt	14.1*	13.3	nt	5.8	9.0*
COc1ccc2cc3c(N)nn(C(=O)Cc4ccccc4OC)c3nc2c1	-6.9	-4.0	-3.5	-0.5	10.7	nt	nt
CCc1cccc(C)c1NC(=O)CCCC(=O)O	-15.5	-2.3	-2.1	6.7	-11.9	nt	nt
COc1ccc(NS(=O)(=O)c2ccc3nc(COc4ccc(C#N)cc4)[nH]c3c2)cc1	-1.4	nt	1.2	-4.0	nt	nt	nt
CCOC(=O)N1CCN(S(=O)(=O)c2c(C)cc(C)cc2C)CC1	-8.2	0.8	-1.5	-0.7	17.2	nt	nt
c1ccc(C(CN2CCOCC2)c2ccccc2)cc1	-2.4	-4.1	-0.7	-1.4	-12.7	nt	nt
